Measurements from the supplement of paper PMC12350171.
Where a name gives a salt, the structure may show the parent alone. Values without a mark were called inactive.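 How the source made its calls: active = AUC significantly below DMSO controls by Student t-fit with adjusted P under 0.01; inactive = not significantly reduced.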

These compounds were tested on Haemophilus parainfluenzae (assay: growth AUC normalised to DMSO control (fraction of control); higher = less growth inhibition, active = hit call of the paper). Conditions: 20 µM.
Outline: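 For the AUC endpoint, growth curves were integrated by the trapezoidal rule up to the exponential-to-stationary transition and normalised to DMSO controls on the same plate. The curves came from OD578 readings taken hourly for 24 h, in three biological replicates. Pathogens had been passaged anaerobically twice and inoculated at an OD578 of 0.01 into pre-reduced mGAM plates carrying 20 μM compound and 1% DMSO, sealed with breathable membranes. Medium for Haemophilus parainfluenzae also contained hemin and NAD.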
With `CCN(CC)CC#CCOC(=O)C(O)(c1ccccc1)C1CCCCC1` (configuration not stated) [Oxybutynin chloride] the “growth AUC normalised to DMSO control” value was 0.952.
`Cc1ncc([N+](=O)[O-])n1CC(C)O` (configuration not stated) [Secnidazole] was tested, and the “growth AUC normalised to DMSO control” value was 0.937.
`CN1CCC(=C2c3ccccc3C=Cc3ccccc32)CC1` [Cyproheptadine hydrochloride] was tested, and the “growth AUC normalised to DMSO control” value was 0.921.
With `CC(C)NCC(O)c1ccc(O)c(O)c1` (single isomer, unassigned; (+)) [(+) Isoproterenol-(+)-bitartrate salt] the “growth AUC normalised to DMSO control” value was 1.02.
With `COc1c(N2C[C@@H]3CCCN[C@@H]3C2)c(F)cc2c(=O)c(C(=O)O)cn(C3CC3)c12` [Moxifloxacin] the “growth AUC normalised to DMSO control” value was 0.0254 (active).
`N=C(N)NC(=N)NCCc1ccccc1` [Phenformin hydrochloride] was tested, and the “growth AUC normalised to DMSO control” value was 1.04.
In the case of `CC(=O)O[C@]1(C(C)=O)CC[C@H]2[C@@H]3C=C(C)C4=CC(=O)CC[C@@H]4[C@H]3CC[C@@]21C` [Nomegestrol acetate], the “growth AUC normalised to DMSO control” value is reported as 0.976.
